In test [1] the test system is DLD1. The test can be described thus: cell viability (CellTiter-Glo) relative to plate median (fraction of plate median); higher = more viable cells. Particulars: 5 µM; treatment time 24 h; reporter: 7TFP. Summed up: (§1)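 Signals from firefly luciferase or CellTiterGlo readouts were normalised well by well to the plate median using webcellHTS2, additively and with no log transformation. They came from colorectal cancer cell lines stably holding lentiviral TCF/Wnt firefly luciferase reporters (7TFP or TCF4/Wnt), treated with library compounds at a final 5 µM for 24 h. The mean of two independent replicates is given.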

Another test deals with HCT116. The test is described as above. Particulars: 5 µM; treatment time 24 h; reporter: TCF4/Wnt. Summed up: as §1
For test [2], the system named is SW480. Described as above. The settings on record: 5 µM; treatment time 24 h; reporter: 7TFP. In outline: as §1
For test [3], the system named is DLD1. The test can be described thus: TCF/Wnt firefly luciferase reporter signal relative to plate median (fraction of plate median); higher = higher Wnt reporter signal. Particulars: 5 µM; treatment time 24 h; reporter: 7TFP. Summed up: as §1
(A reporter such as luciferase makes a cellular process visible.)

Test [4] relates to SW480. The test is described as above. The settings on record: 5 µM; treatment time 24 h; reporter: 7TFP. Summed up: as §1

± gives the standard deviation of the averaged measurements.

On to `CC12CCC3C(CC3(C)C)C(C)(CCC1=O)O2` (stereo not given), for which the results for the cell viability in the test with DLD1 [1], in the test on HCT116 and in the test on SW480 [2] were 0.908 ± 0.033, 0.972 ± 0.069 and 0.892 ± 0.016, respectively. Also, the “TCF/Wnt firefly luciferase reporter signal” value amounted to 0.883 ± 0.23 in the test on DLD1 [3] and 0.889 ± 0.13 with SW480 [4].
For `COc1ccc2c(c1)O[C@H]1c3ccc(OC)cc3OC[C@@H]21` the same measures were 0.969 ± 0.044, 0.906 ± 0.12, 0.979 ± 0.044, 0.792 ± 0.025 and 0.969 ± 0.086.
In the same order, the values of `Nc1ccccc1C(=O)CC(N)C(=O)O` (stereo not given) are 1.01, 1.05 ± 0.1, 0.994 ± 0.023, 1.31 ± 0.05 and 1.08 ± 0.014.
In the same order, the values of `CNCCC=C1c2ccccc2CCc2ccccc21` are 0.9585 ± 0.00071, 0.979 ± 0.12, 0.972 ± 0.0057, 1.02 ± 0.079 and 1.04 ± 0.12.
In the case of `Cc1ccc(S(=O)(=O)NC(=O)NN2CC3CCCC3C2)cc1` (stereo not given), the cell viability in the test on DLD1 [1] was determined as 0.95 ± 0.063; in the test on HCT116, 0.999 ± 0.044; with SW480 [2] it was 0.974 ± 0.052. Besides, the “TCF/Wnt firefly luciferase reporter signal” value in the test on DLD1 [3] came out at 1.07 ± 0.071; in the test with SW480 [4] it was 0.9645 ± 0.0035.
For `O=c1n(CCCN2CCN(c3cccc(Cl)c3)CC2)nc2ccccn12` the same measures were 1.005 ± 0.0071, 0.987 ± 0.12, 1.01 ± 0.014, 1.08 ± 0.28 and 0.971 ± 0.083.
Take `COc1ccc2ccc(=O)oc2c1CC=C(C)C`: the cell viability with DLD1 [1] was 1.04 ± 0.13; in the test with HCT116, 1.01 ± 0.026; with SW480 [2], 0.985 ± 0.036. Moreover, the figures for the “TCF/Wnt firefly luciferase reporter signal” value in the test with DLD1 [3] and in the test on SW480 [4] were 1.01 ± 0.033 and 0.99 ± 0.071, respectively.
In the same order, the values of `Nc1nnc(-c2cccc(Cl)c2Cl)c(N)n1` are 1.05 ± 0.05, 1.04 ± 0.069, 0.975 ± 0.05, 0.923 ± 0.018 and 0.985 ± 0.036.
As for `CC(=O)OCC(=O)[C@@]1(O)CC[C@H]2[C@@H]3C[C@H](C)C4=CC(=O)C=C[C@]4(C)[C@H]3[C@@H](O)C[C@@]21C` [6alpha-METHYLPREDNISOLONE ACETATE], the cell viability was 1.03 ± 0.05 in the test on DLD1 [1], 0.957 ± 0.22 with HCT116 and 0.994 ± 0.037 in the test on SW480 [2]. For the same molecule, the “TCF/Wnt firefly luciferase reporter signal” value is 0.904 ± 0.15 in the test with DLD1 [3] and 0.937 ± 0.073 with SW480 [4].
In the case of `CC1(C)S[C@@H]2[C@H](NC(=O)Cc3ccccc3)C(=O)N2[C@H]1C(=O)O`, the figures for the cell viability in the test with DLD1 [1], in the test on HCT116 and in the test on SW480 [2] were 0.914 ± 0.0057, 0.968 ± 0.025 and 1.02 ± 0.067, respectively. Further, the “TCF/Wnt firefly luciferase reporter signal” value in the test on DLD1 [3] amounted to 1.16 ± 0.11; in the test with SW480 [4], 0.949 ± 0.14.
In the same order, the values of `Cc1onc(-c2ccccc2)c1C(=O)N[C@@H]1C(=O)N2[C@@H]1SC(C)(C)[C@@H]2C(=O)O` are 0.978 ± 0.032, 0.891 ± 0.1, 0.978 ± 0.0014, 1.21 ± 0.071 and 1.11 ± 0.028.
As for `CC(=O)Oc1c(-c2ccccc2)oc2c(CC=C(C)C)c3c(c(OC(C)=O)c2c1=O)C=CC(C)(C)O3`, the cell viability was 1.05 ± 0.057 in the test on DLD1 [1], 1.11 ± 0.11 with HCT116 and 1.02 ± 0.028 in the test on SW480 [2]. Also, the “TCF/Wnt firefly luciferase reporter signal” value in the test on DLD1 [3] amounted to 0.855 ± 0.044; in the test with SW480 [4], 0.972 ± 0.036.
For `S=P(N1CC1)(N1CC1)N1CC1` the same measures were 0.975 ± 0.036, 0.928 ± 0.017, 1.01 ± 0.03, 0.975 ± 0.03 and 0.93 ± 0.021.
For `Cc1cccc(Nc2ccccc2C(=O)O)c1C` the same measures were 1.03 ± 0.1, 1 ± 0.038, 1.07 ± 0.014, 0.927 ± 0.052 and 1.01 ± 0.089.
For `O=C1NCCN(C(=O)[C@H](Cc2ccccc2)NC(=O)[C@@H]2CCCN2)C1=O` [Prolyl-phenylalanyl-diketopiperazine] the same measures were 1.04 ± 0.15, 1.02 ± 0.035, 1.02 ± 0.021, 0.984 ± 0.02 and 0.918 ± 0.0014.
